# Measurements reported in PubChem BioAssay (NCATS).
# Experiment: qHTS profiling of the MIPE4 collection as inhibitors of Plasmodium falciparum (DD2) proliferation (AID 743345)
# Details: P. falciparum Dd2 in erythrocytes, SYBR Green DNA, 72 h; at 28.5 µM (top of the series) unless noted
# Summary of the method: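 Erythrocytes infected with P. falciparum (0.3% parasitemia, 2.5% hematocrit) incubated with compounds 72 h at 37 C, 5% CO2. Lysis with saponin/Triton buffer containing SYBR Green I, overnight at room temperature in the dark; DNA fluorescence (485/535 nm) normalised to 0.29 uM artemisinin and DMSO.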
row,SMILES,"parasite growth remaining, % of DMSO control (lower = more inhibition) [%]"
1,O=C(N[C@@H](COc1ccc2[nH]c(=O)[nH]c2c1)c1ccccc1)c1cccn(Cc2ccc(F)c(F)c2)c1=O,85.6
2,C[C@]12CCC(=O)C(O)=C1CC[C@@H]1[C@H]3CCC(=O)[C@@]3(C)CC[C@@H]12,94.3
3,O=S(=O)(F)Cc1ccccc1,95.2
4,CC(C)(C)c1cc(C=C(C#N)C#N)cc(Br)c1O,93.3
5,C[C@@H]1CC[C@@]2(OC1)O[C@H]1C[C@H]3[C@@H]4CC=C5C[C@@H](O[C@@H]6O[C@H](CO)[C@@H](O[C@@H]7O[C@@H](C)[C@H](O)[C@@H](O)[C@@H]7O)[C@H](O)[C@@H]6O[C@@H]6O[C@@H](C)[C@H](O)[C@@H](O)[C@@H]6O)CC[C@]5(C)[C@@H]4CC[C@]3(C)[C@@H]1[C@H]2C,52.8
6,O=C(NCC1CCOCC1)c1cnc(Nc2ccc(Cl)cc2Cl)nc1C(F)(F)F,102
7,CC(=O)OCC1=C(C(=O)O)N2C(=O)[C@@H](N)[C@@H]2SC1,97.8
8,O=C1C=CC[C@@H]2[C@H]3CCCN4CCC[C@@H](CN12)[C@@H]34,99.7
9,CC1=C(O)C(=O)C=C2C1=CC=C1[C@@]2(C)CC[C@@]2(C)[C@@H]3C[C@](C)(C(=O)O)CC[C@]3(C)CC[C@]12C,7.57
10,C[C@@H]1CC[C@H]2[C@@H](C)C(=O)O[C@@H]3O[C@@]4(C)CC[C@H]1[C@]32OO4,7.95
11,CC(=O)N(C)c1cccc(-c2ccnc3c(C(=O)c4cccs4)cnn23)c1,66.2
12,COc1cc2cc(c1Cl)N(C)C(=O)C[C@H](OC(=O)C(C)C)[C@]1(C)O[C@H]1[C@H](C)[C@@H]1C[C@@](O)(NC(=O)O1)[C@H](OC)C=CC=C(C)C2,16.8
13,O=c1cccc2n1CC1CNC[C@H]2C1,90.9
14,COc1cccc2c1[C@]13CCN(CC4CC4)[C@H](C2)[C@]1(OC)CCC(=O)C3,102
15,O=C(Nc1ccncc1)C(=O)c1cn(Cc2ccc(Cl)cc2)c2ccccc12,85.2
16,CCNC(=O)CC1N=C(c2ccc(Cl)cc2)c2cc(OC)ccc2-n2c(C)nnc21 (centres undefined),93.8
17,CCN1CCN(C(=O)Cc2ccc(Nc3ncc(F)c(Nc4ccc(C(=O)Nc5ccccc5Cl)cc4)n3)cc2)CC1,7.02
18,C[C@]12CC[C@H](O)CC1=CC[C@H]1[C@H]3CCC(=O)[C@@]3(C)CC[C@@H]12,97.4
19,CC(=CCCC1=CCC(C2=CC(=O)OC2O)OC1O)CCC1=C(C)CCCC1(C)C (centres undefined),44.2
20,C[C@]12CC[C@@H]3[C@@H](CCC4=CC(=O)CC[C@@H]43)[C@@H]1CC[C@@H]2OC(=O)CCc1ccccc1,83

row,SMILES,"parasite growth remaining, % of DMSO control (lower = more inhibition) [%]"
1,CSCC[C@@H](NC(=O)[C@@H](Cc1ccccc1)NC(=O)CNC(=O)CNC(=O)[C@@H](N)Cc1ccc(O)cc1)C(=O)O,49.8
2,C#CC1(O)CCC2C3CCC4=CC(=O)CCC4(C)C3CCC21C (centres undefined),106
3,CCC(=O)OC1CCC2C3CCC4=CC(=O)CC[C@@]4(C)C3CC[C@]12C (some centres undefined),96.4
4,O=C1CCC[C@@H]2[C@H]3CCCN4CCC[C@@H](CN12)[C@@H]34,97.9
5,COc1ccc(N(C(=O)Oc2c(C)cccc2C)c2ccnc(Nc3ccc(N4CCN(C)CC4)cc3)n2)c(OC)c1,6.94
6,COC1=C[C@@H]2[C@@H]3Cc4ccc(OC)c(O)c4[C@]2(CCN3C)CC1=O,84.4
7,CC=C(C)C(=O)O[C@H]1C(C)=C2[C@@H]3OC(=O)[C@@](C)(O)[C@@]3(O)[C@@H](OC(=O)CCC)C[C@](C)(OC(C)=O)[C@@H]2[C@@H]1OC(=O)CCCCCCC,8.2
8,C=C[C@@H]1CN2CCC1C[C@@H]2[C@@H](O)c1ccnc2ccccc12 (some centres undefined),21.4
9,C=C[C@@H]1CN2CCC1C[C@H]2[C@H](O)c1ccnc2ccccc12 (some centres undefined),10.8
10,C[C@@]12OC(=O)[C@]1([C@@H](O)[C@@H]1C=CCCC1)NC(=O)[C@H]2CCCl,7.57
11,COC[C@H]1OC(=O)c2coc3c2[C@@]1(C)C1=C(C3=O)[C@@H]2CC[C@H](O)[C@@]2(C)C[C@@H]1OC(C)=O,83.2
12,CC=C(C)C(=O)N[C@@H](c1ccccc1)[C@@H](O)C(=O)O[C@H]1C[C@@]2(O)[C@@H](OC(=O)c3ccccc3)[C@@H]3[C@]4(OC(C)=O)CO[C@@H]4C[C@H](O)[C@@]3(C)C(=O)[C@H](OC(C)=O)C(=C1C)C2(C)C,14
13,CCNC(=O)C[C@@H]1N=C(c2ccc(Cl)cc2)c2cc(OC)ccc2-n2c(C)nnc21,106
14,CCOP(=O)(OCC)C(C)NC(=O)N(CCCl)N=O (centres undefined),97.6
15,COc1ccc2c(c1)CN(C)CC2c1ccc(Cl)c(Cl)c1 (centres undefined),40.2
16,C[C@@H]1O[C@@H](O[C@@H]2C=C3CC[C@@H]4[C@@H](CC[C@]5(C)[C@H](c6ccc(=O)oc6)CC[C@@]45O)[C@@]3(C)CC2)[C@H](O)[C@H](O)[C@H]1O,94.6
17,Cc1[nH]nc2ccc(-c3cncc(OC[C@@H](N)Cc4c[nH]c5ccccc45)c3)cc12,47.9
18,CO[C@H]1CCC(O[C@H]2C[C@H]([C@]3(C)CC[C@]4(C[C@H](O)[C@@H](C)[C@@H]([C@@H](C)C=C(C)C(=O)[C@H](C)C[C@H](C)C(=O)O)O4)O3)O[C@]3(O[C@@H]([C@H]4O[C@@](O)(CO)[C@H](C)C[C@H]4C)C[C@H]3C)[C@H]2C)O[C@H]1C (some centres undefined),5.36
19,CC(=Cc1csc(C)n1)[C@@H]1C[C@H]2O[C@]2(C)CCC[C@H](C)[C@@H](O)[C@@H](C)C(=O)C(C)(C)[C@@H](O)CC(=O)O1,15.7
